Assay [1] can be described thus: Wnt pathway potentiators raising nuclear beta-catenin – imaging, WNT3A-conditioned medium, mouse C2C12, NPC library, primary screen (AID 1117326; in the data active means nuclear beta-catenin stimulation mostly above about 4.2%, no sharp cut-off; inactive means mostly below about 10%; further: reference of the scale not given here). Particulars: stronger effect = higher value.
A short description of assay [2]: stimulators of insulin release from INS-1E, primary screen, cell-based, 5 mM glucose, NPC library (AID 1117329;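 active means compound raises insulin release from rat beta cells at 5 mM glucose, no numeric limit stated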; further: reference of the scale not given here). To be noted: rat INS-1E insulin secretion, at 10 µM, stronger effect = higher value.
Assay [3] in a line: growth inhibition of GSK3B-pretreated HCT116 cells – cell-based, CellTiter-Glo, 0.2 to 20 µM (AID 1117336;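 active means compounds lowering colon cancer cell viability after pretreatment blocking the GSK3B kinase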). Particulars: HCT116 viability after GSK3B inhibitor, at 20 µM, stronger effect = higher value. (In general: In ATP-based viability assays light output follows the ATP content of the culture.)
Assay [4] in a line: inhibition of endothelial tube formation, primary screen, imaging, VEGF stimulated, CD31 staining, tube area, NPC library (AID 1117340;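 active means compound that reduces growth-factor-driven endothelial tube area in a mixed cell culture, no cutoff stated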). To be noted: VEGF-stimulated ADSC/ECFC co-culture, at 10 µM, stronger effect = higher value.
Assay [5] can be described thus: GLP1 release stimulators, primary, NCI-H716, NPC library (AID 1117341;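 active means compound raises GLP1 secretion from the human gut endocrine cells, with no numeric limit stated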; further: reference of the scale not given here). To be noted: NCI-H716 cells, at 10 µM, stronger effect = higher value.
Assay [6] in a line: HCT116 colon cancer cell growth inhibition, primary screen, CellTiter-Glo luminescence, NPC library (AID 1117342;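 active means compounds that lower survival of HCT116 colon cancer cells in the luminescence readout, no numeric limit stated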). To be noted: at 20 µM (top of the series).
The nature of assay [7]: reduced SW480 viability measured with CellTiter-Glo, NPC library, primary (AID 1117343). Particulars: CellTiter-Glo luminescence; at 20 µM (top of the series).
Assay [8] can be described thus: NPC library primary testing for decreased DLD-1 cell viability via CellTiter-Glo (AID 1117346;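 active means compounds that lower survival of DLD-1 colon cancer cells in the luminescence readout, no cutoff given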). To be noted: DLD-1 viability, CellTiter-Glo luminescence; at 20 µM (top of the series).

Activity calls are given as the source filed them.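 How the source made its calls, unless noted: active means compounds that lower viability of the colon cancer cells in the luminescence readout, with no numeric limit stated; inactive means the rest.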

The text below walks through data of PubChem BioAssay.

Turning to `CCCCOC(=O)CC(CC(=O)OCCCC)(OC(C)=O)C(=O)OCCCC`, the nuclear beta-catenin stimulation in assay [1] (at 10 µM) was -0.3% (inactive); in assay [1] (stimulation, at 2 µM) it was 0.1%. In addition, the insulin secretion stimulation in assay [2] is 6.2% (inactive). The viability decrease in assay [3] was 30.4% (inactive). In assay [4], the tube area decrease is 2.1% (inactive). In addition, the GLP1 secretion stimulation in assay [5] is 0.1% (inactive). In assay [6], the inhibition of viability is 25.9% (inactive). For the same molecule, the values for the viability decrease (inhibition) in assay [7] and in assay [8] were 62.1% (active) and 26.9% (inactive), respectively.

On to `c1ccc2sc(SN3CCOCC3)nc2c1`, for which the nuclear beta-catenin stimulation in assay [1] (at 10 µM) is 0.5% (inactive); in assay [1] (stimulation, at 2 µM), 2.1%. Further, the insulin secretion stimulation in assay [2] is -2.6% (inactive). Further, the viability decrease in assay [3] is 2.05% (inactive). Moreover, in assay [4], the tube area decrease was 18.9% (inactive). In assay [5], the GLP1 secretion stimulation was -0.9% (inactive). Also, the inhibition of viability in assay [6] was -10.4% (inactive). In addition, the viability decrease (inhibition) in assay [7] was 110% (active); in assay [8], 6.4% (inactive).

Turning to `CCOC(=O)C1=C(O)c2ccccc2S(=O)(=O)N1C`, the nuclear beta-catenin stimulation is -1.5% (inactive) in assay [1] (at 10 µM) and -0.7% in assay [1] (stimulation, at 2 µM). Also, the insulin secretion stimulation in assay [2] was 0.9% (inactive). In addition, the viability decrease in assay [3] was -6% (inactive). The tube area decrease in assay [4] was -19.5% (inactive). Also, in assay [5], the GLP1 secretion stimulation is -4% (inactive). The inhibition of viability in assay [6] is 10.3% (inactive). In addition, the results for the viability decrease (inhibition) in assay [7] and in assay [8] were 12% (inactive) and 4.2% (inactive), respectively.

On to `CC(=O)N1C[C@H](O)C[C@H]1C(=O)O`, for which the nuclear beta-catenin stimulation was 0.5% (inactive) in assay [1] (at 10 µM) and -0.3% in assay [1] (stimulation, at 2 µM). The insulin secretion stimulation in assay [2] was -0.3% (inactive). The viability decrease in assay [3] was -2.7% (inactive). In assay [4], the tube area decrease is -1.7% (inactive). In assay [5], the GLP1 secretion stimulation is -0.9% (inactive). Also, in assay [6], the inhibition of viability is 7.13% (inactive). Besides, the viability decrease (inhibition) in assay [7] was 8.1% (inactive); in assay [8], 4% (inactive).

In the case of `CC1(C)O[C@@H]2C[C@H]3[C@@H]4CCC5=CC(=O)C=C[C@]5(C)[C@@H]4[C@@H](O)C[C@]3(C)[C@]2(C(=O)CO)O1`, the nuclear beta-catenin stimulation in assay [1] (at 10 µM) was 0.6% (inactive); in assay [1] (stimulation, at 2 µM), 1.2%. Also, the insulin secretion stimulation in assay [2] was -1% (inactive). In assay [3], the viability decrease is -46.1% (inactive). In assay [4], the tube area decrease was 4.9% (inactive). Moreover, the GLP1 secretion stimulation in assay [5] was 1.2% (inactive). For the same molecule, the inhibition of viability in assay [6] was -6.5% (inactive). Also, the viability decrease (inhibition) is -17.7% (inactive) in assay [7] and -7.4% (inactive) in assay [8].

`CC(C)C[C@@H]1[C@H](c2ccccc2)OC(=O)N1CCCN1CCCCCC1`: the nuclear beta-catenin stimulation in assay [1] (at 10 µM) was 1.3% (inactive); in assay [1] (stimulation, at 2 µM), 1.6%. Besides, in assay [2], the insulin secretion stimulation was 15% (inactive). The viability decrease in assay [3] was 21.1% (inactive). In assay [4], the tube area decrease was 8% (inactive). In addition, the GLP1 secretion stimulation in assay [5] was 5.9% (inactive). For the same molecule, the inhibition of viability in assay [6] was 56.3% (active). Moreover, the viability decrease (inhibition) was 19.9% (inactive) in assay [7] and 18.3% (inactive) in assay [8].

Consider `Cc1cc(CC(=O)O)c(C)n1-c1ccc(Cl)cc1`, for which the nuclear beta-catenin stimulation was -0.5% (inactive) in assay [1] (at 10 µM) and -0.4% in assay [1] (stimulation, at 2 µM). For the same molecule, the insulin secretion stimulation in assay [2] was 2.3% (inactive). Besides, the viability decrease in assay [3] was -14.4% (inactive). For the same molecule, the tube area decrease in assay [4] was 1.3% (inactive). For the same molecule, in assay [5], the GLP1 secretion stimulation was -0.2% (inactive). Besides, in assay [6], the inhibition of viability was 7.9% (inactive). For the same molecule, the viability decrease (inhibition) was 11.7% (inactive) in assay [7] and -14.3% (inactive) in assay [8].

Take `Cc1ccc(-c2ccccc2C#N)cc1`: the nuclear beta-catenin stimulation in assay [1] (at 10 µM) was 1.4% (inactive); in assay [1] (stimulation, at 2 µM) it was 6.2%. Moreover, the insulin secretion stimulation in assay [2] is 0.25% (inactive). Moreover, the viability decrease in assay [3] is 3.2% (inactive). For the same molecule, the tube area decrease in assay [4] was -5.1% (inactive). Further, the GLP1 secretion stimulation in assay [5] is 2.4% (inactive). The inhibition of viability in assay [6] was -1.3% (inactive). The viability decrease (inhibition) in assay [7] is -24.5% (inactive); in assay [8] it was -11% (inactive).

`CCCCC(CC)CNC(=O)CC(C)OC(=O)CCC(=O)O` (configuration not stated): the nuclear beta-catenin stimulation in assay [1] (at 10 µM) is -1.8% (inactive); in assay [1] (stimulation, at 2 µM), -0.8%. For the same molecule, in assay [2], the insulin secretion stimulation was 4% (inactive). For the same molecule, the viability decrease in assay [3] was -11.7% (inactive). The tube area decrease in assay [4] is 0.6% (inactive). The GLP1 secretion stimulation in assay [5] is -1% (inactive). In addition, in assay [6], the inhibition of viability was 4.5% (inactive). In addition, the results for the viability decrease (inhibition) in assay [7] and in assay [8] were 4.5% (inactive) and -7.8% (inactive), respectively.

As to `O=C(Nc1ccc([N+](=O)[O-])cc1)Nc1ccc([N+](=O)[O-])cc1`, the nuclear beta-catenin stimulation was 3.2% (inactive) in assay [1] (at 10 µM) and 1.9% in assay [1] (stimulation, at 2 µM). Besides, in assay [2], the insulin secretion stimulation was -3.6% (inactive). For the same molecule, in assay [3], the viability decrease was -7.9% (inactive). Also, the tube area decrease in assay [4] is 62.3% (active). In addition, the GLP1 secretion stimulation in assay [5] was -0.9% (inactive). Moreover, the inhibition of viability in assay [6] was -44.5% (inactive). The figures for the viability decrease (inhibition) in assay [7] and in assay [8] were 44.3% (inactive) and -16.4% (inactive), respectively.

For the molecule `N#C/C(=C1/SC[C@@H](c2ccc(Cl)cc2Cl)S1)n1ccnc1`, the nuclear beta-catenin stimulation in assay [1] (at 10 µM) was 0.7% (inactive); in assay [1] (stimulation, at 2 µM), 2.8%. In assay [2], the insulin secretion stimulation was 2.35% (inactive). Also, in assay [3], the viability decrease is 88% (active). Further, in assay [4], the tube area decrease was 23.8% (inactive). The GLP1 secretion stimulation in assay [5] was -1.8% (inactive). In assay [6], the inhibition of viability is 101% (active). Besides, the viability decrease (inhibition) in assay [7] was 116% (active); in assay [8], 84.3% (active).

Take `Cc1nc(-c2ccc(Cl)cc2)oc1COC(C)(C)C(=O)O`: the nuclear beta-catenin stimulation in assay [1] (at 10 µM) was 0.5% (inactive); in assay [1] (stimulation, at 2 µM), 0.6%. Further, the insulin secretion stimulation in assay [2] was 3.1% (inactive). In addition, in assay [3], the viability decrease was -10.1% (inactive). The tube area decrease in assay [4] was 9.7% (inactive). For the same molecule, the GLP1 secretion stimulation in assay [5] was -2.6% (inactive). Also, in assay [6], the inhibition of viability was 8.5% (inactive). The figures for the viability decrease (inhibition) in assay [7] and in assay [8] were 14.8% (inactive) and 10% (active), respectively.

With `CCCOC(=O)c1cc(O)c(O)c(O)c1`, the nuclear beta-catenin stimulation in assay [1] (at 10 µM) is 4.2% (inactive); in assay [1] (stimulation, at 2 µM), 1.9%. The insulin secretion stimulation in assay [2] is -1.6% (inactive). Further, the viability decrease in assay [3] is 43.1% (inactive). In addition, the tube area decrease in assay [4] was 71.3% (active). In addition, the GLP1 secretion stimulation in assay [5] was -2.1% (inactive). For the same molecule, the inhibition of viability in assay [6] was 35.1% (inactive). In addition, the viability decrease (inhibition) was 78.3% (active) in assay [7] and 58.4% (active) in assay [8].
